# Source: PubChem BioAssay
# Cruzain inh Det – blocks cruzain activity in presence of Triton detergent; Potency, µM, inactives show max response, negative = inhibition, hits mostly inhibitors; purified cruzain, Z-FR-AMC fluorescence, 0.01% Triton; 0.43% of 200,000 active; AID 1478; P25779;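 note: plate controls were neutral wells for no effect and buffer without enzyme for full effect; nearly all actives have a fitted effect of over 40% in size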
# Target sequence (P25779 123-467 limits assumed): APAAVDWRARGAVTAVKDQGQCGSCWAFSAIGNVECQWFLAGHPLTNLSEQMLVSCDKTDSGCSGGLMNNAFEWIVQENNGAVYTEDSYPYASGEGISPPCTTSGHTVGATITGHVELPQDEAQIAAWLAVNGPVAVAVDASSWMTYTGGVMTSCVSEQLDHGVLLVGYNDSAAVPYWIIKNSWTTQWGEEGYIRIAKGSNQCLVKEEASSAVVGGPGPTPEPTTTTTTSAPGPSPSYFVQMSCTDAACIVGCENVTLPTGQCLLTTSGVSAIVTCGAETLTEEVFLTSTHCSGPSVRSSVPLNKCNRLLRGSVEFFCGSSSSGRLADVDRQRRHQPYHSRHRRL
#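 Compounds were screened in titration against cruzain (1.5 nM) with 0.01% Triton X-100 to counter colloidal aggregation. Activity was the AMC fluorescence increase over 60 s after adding 2 uM Z-FR-AMC at pH 5.5.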
# Cruzain inh noDet – inhibitors of Trypanosoma cruzi cruzain without detergent | P25779 | purified cruzain, Z-FR-AMC fluorescence, no detergent | AID 1476 | 2.3% of 200,000 active | Potency, µM, for the others: max response, negative = inhibition, hits mostly inhibitors;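 note: plate controls were enzyme without inhibitor for no effect and buffer without enzyme for full effect; nearly all actives have a fitted effect of over 40% in size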
#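 Purified cruzain at 1.5 nM, pre-incubated 15 min with compound at room temperature in 100 mM sodium acetate pH 5.5, 5 mM DTT, 0.00005% Triton X-100. Reaction started with 2 uM Z-FR-AMC; AMC fluorescence increase over 60 s gives rate.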
# The depositor's hits bear a star; ? = inconclusive. In the library only some 2.5% were active in any assay of this set; here they are far more common. Calls come from the whole dose curve; as a rule, active = well fitted curve in the direction sought with a large enough effect; inconclusive = small, poorly fitted or top-dose-only effect, or another doubt; inactive = no such curve, though single readings can be large; an effect the other way counts as inactive or inconclusive. Potency is the fitted concentration of half-maximal effect.
SMILES,Cruzain inh Det,Cruzain inh noDet
CC(=O)N[C@@H]1CONC1=O,-2%,4%
COC(=O)c1cc(NC(=O)CC2SC(=Nc3ccccc3)N(CCc3c[nH]c4ccccc34)C2=O)cc(C(=O)OC)c1 (configuration not stated),15%,5µM*
CCOC(=O)c1c(-c2ccccc2)csc1NC(=S)NC,-14%,-3%
COc1ccc(Nc2nnc(SC(C(=O)Nc3ccc(OC)c(Cl)c3)c3ccccc3)s2)cc1 (configuration not stated),-1%,6.3µM*
CSc1ccc2c(c1)c(CCN)c(C)n2Cc1ccccc1Cl,-1%,-9%
CCOC(=O)c1c(S(=O)(=O)N2CCC(C(=O)NCc3cccc(C)c3)CC2)c(C)n(C)c1C,1%,?
NCCn1c(=O)c(CCc2ccccc2)nc2cncnc21,2%,-14%
CC(CO)(CO)Nc1ncnc2ccccc12,0%,8%
NC(=S)N=Nc1c(O)n(Cc2ccc(F)cc2)c2ccccc12,13µM*,?
CCCn1c2ccccc2c2nnc(SC(CC)C(=O)Nc3cc(C)on3)nc21 (configuration not stated),-14%,-21%
CCN(C#N)c1nc(NC(C)C)nc(NC(C)C)n1,0%,7%
Cc1ccc(-c2nnc(Nc3cccc(Br)c3)c3ccccc23)cc1S(=O)(=O)N1CCCCC1,-3%,6.3µM*
COC(=O)c1c(NC(=O)C2SC(=NC3CCCCC3)C(C(N)=O)=C2N)sc2c1CCCC2 (configuration not stated),-3%,7.9µM*
COc1ccc(-c2nnn(CC(=O)c3c[nH]c4ccccc34)n2)cc1OC,1%,0%
CCc1ccccc1N(c1nc(-c2ccc(OC)c(OC)c2)no1)c1nc(-c2ccc(OC)c(OC)c2)no1,0%,1%
Cc1cccc(NC(=O)c2ccc(N3CCCCC3)c([N+](=O)[O-])c2)n1,0%,-9%
Cc1ccc(NC(=S)NCc2ccc3[nH]c4c(c3c2)CCCC4)cc1,-12%,32µM*
O=C(N/N=C/c1cccs1)c1n[nH]c2c1CCC2,-4%,1%
O=C(COc1ccccc1)Nc1ccc([N+](=O)[O-])cc1,0%,-6%
O=C(Cn1c(=O)n(Cc2ccco2)c(=O)c2c3c(sc21)CCCCC3)c1ccccc1,-8%,25µM*
CCn1c(=O)n(-c2ccc(F)c(Cl)c2)c(=O)c2c3c(sc21)CN(C(C)=O)CC3,-3%,9%
O=[N+]([O-])c1ccc(O)c(N=Cc2sc3ccccc3c2O)c1,-9%,13µM*
Cc1ccc(CCNC(=O)CCn2nc(-c3ccc(Cl)cc3)ccc2=O)cc1,0%,17%
Cc1cc2oc(=O)cc(CN3CCc4ccccc43)c2cc1Cl,-4%,?
COc1ccc(C)cc1S(=O)(=O)Nc1ccc(F)cc1,-2%,-3%
SMILES,Cruzain inh Det,Cruzain inh noDet
CC(=O)c1ccc(NC(=O)CCCN2C(=O)/C(=C/C(C)=C/c3ccccc3)SC2=S)cc1,-9%,32µM*
Cc1c(Cc2ccccc2)sc(NC(=O)/C=C/c2cccc3ccccc23)c1C(N)=O,-5%,5µM*
Cc1ccc2c(CC(=O)Nc3ccc(S(=O)(=O)N4CCCCC4C)cc3)coc2c1C (configuration not stated),-6%,?
Cc1ccc(C)c(Nc2cc(C(=O)NC3CCCCC3)c3ccccc3n2)c1,0%,-14%
Cc1ccc(CNC(=O)CCCN2C(=O)CCn3nc(-c4cn(C)c5ccccc45)cc32)cc1,-1%,?
COc1cccc(NC(=O)C2CCN(S(=O)(=O)c3c(C)noc3/C=C/c3cccs3)CC2)c1,-3%,16µM*
COc1ccc(-c2c/c(=N\c3nc(-c4ccccc4)c(C)s3)c3ccccc3o2)cc1O,-4%,10µM*
CC1CCN(C(=O)C2COc3ccccc3C2)CC1 (configuration not stated),0%,-11%
ClC(Cl)C(Cl)Cl,5%,-2%
CCOC(=O)c1c(C)[nH]c(C(=O)COC(=O)CN2C(=O)C3CCCCC3C2=O)c1C (configuration not stated),-9%,24%
COc1ccccc1/C=C/c1nc(C#N)c(NCC(C)C)o1,7%,27%
C=C(C(=O)OCC)C(=O)c1ccccc1,-1%,-5%
O=C(Nc1nc2c(F)cccc2s1)c1ccc(S(=O)(=O)N2CCCc3ccccc32)cc1,1%,-1%
COc1ccc(Cn2c(CO)cnc2SCc2cccc(C)c2)cc1,-4%,2%
COc1ccc(NC(=O)CCS(=O)(=O)c2nc(-c3cccs3)cc(C(F)(F)F)n2)cc1OC,-11%,16%
Cn1c(=O)c2[nH]c(CCCCC(=O)O)nc2n(C)c1=O,4%,4%
CCN(CC)c1ccc(NC(=O)/C=C\c2ccccc2Cl)cc1,-10%,25µM*
Cc1ccc(NS(=O)(=O)c2ccc3[nH]c4c(c3c2)CCCCCC4)cc1,-6%,-25%
Cc1ccc(C(=O)NCC(c2ccco2)S(=O)(=O)c2ccc(Cl)cc2)cc1C (configuration not stated),-3%,-13%
O=c1cc(-c2ccccc2)c2ccc(O)c(CN3CCCCC3)c2o1,-15%,?
COC(=O)[C@H](Cc1ccccc1)NC(=O)O[C@@H]1C(=O)c2cc(OC)ccc2O[C@H]1c1cccc(OC)c1,-1%,1%
COCc1cc(C)nc2sc(C(=O)Nc3ccccc3O)c(N)c12,-4%,3%
Cc1cc(NC(=O)CSc2nc(-c3ccco3)cc(C(F)(F)F)n2)no1,-4%,20µM*
COc1ncc2nc(-c3cn(C)c4ccccc34)c(=O)n(CCc3ccccc3)c2n1,1%,-12%
CCCn1c(O)c(/C=C2\C=NN=C2c2ccccc2)sc1=S,-7%,5%
SMILES,Cruzain inh Det,Cruzain inh noDet
O=C(CN1C(=O)C2CC=CCC2C1=O)Nc1nnc(SCc2c(Cl)cccc2Cl)s1 (configuration not stated),1%,16µM*
O=[N+]([O-])c1ccc(Nc2nc(N/N=C\c3ccc4c(c3)OCO4)nc(N3CCCCC3)n2)cc1,5%,7.9µM*
O=C1C(NS(=O)(=O)c2cccs2)=C(N2CCN(c3cccc(Cl)c3)CC2)C(=O)c2ccccc21,-2%,13µM*
O=C(Nc1nc(-c2ccccc2)c(-c2ccccc2)s1)c1ccc(S(=O)(=O)N2CCCCC2)cc1,1%,4µM*
CCN(CC)S(=O)(=O)c1ccc(N=Nc2c(C)[nH]n(C(N)=S)c2=O)cc1,-25%,-19%
O=C(O)Cc1sc(Nc2ccccc2)nc1-c1ccccc1,-17%,-25%
O=C(C1=C[C@@H]2[C@H]3C(=O)N(c4ccccc4Cl)C(=O)[C@H]3[C@@H](C(=O)c3ccc(Cl)cc3)N2C=C1)c1ccccc1,-8%,-24%
N#Cc1nc(-c2cccc3ccccc23)oc1NCCN1CCCCC1,28µM*,-8%
CCOC(=O)c1cc(-c2ccccc2)n(CCC(=O)Nc2ccc(C(F)(F)F)cc2)c1C,3%,0%
Cc1ccnc(NC(=S)NC(=O)/C=C/c2ccccc2)c1,-4%,?
CN(C)C(=O)C1CCN(Cc2c[nH]c3ccccc23)CC1,4%,3%
O=C(CSc1nc2c([nH]c3ccccc32)c(=O)n1-c1ccc(F)cc1)Nc1ccc2c(c1)OCO2,-1%,1%
COc1cccc(-n2c(SCC(=O)NCc3cccs3)nc3ccccc3c2=O)c1,-3%,-14%
COc1ccccc1N/C(N)=N/c1nc(CSc2ccc(C)cc2)cc(=O)[nH]1,2%,?
Nc1ccc2nc(-c3ccc(Cl)cc3)[nH]c2c1,?,20µM*
O=C(COC(=O)c1c2c(nc3ccccc13)/C(=C\c1cccs1)CCC2)Nc1ccccc1,0%,10µM*
CC1CN(c2c(F)c(N)c3c(=O)c(C(=O)O)cn(C4CC4)c3c2F)CC(C)N1 (configuration not stated),-1%,-1%
CCCN(C(=O)c1c(C)oc2ncn(CC(C)C)c(=O)c12)c1ccccc1C,0%,18%
O=C(Oc1ccc2c(c1)O/C(=C\c1ccncc1)C2=O)c1ccccc1,-21%,7%
COC(=O)CN(C#N)c1nc(OC)nc(N(C)C)n1,28µM*,20µM*
